Screens deposited in PubChem by several laboratories.
Granule exo inh = LAMP-1 surface exposure blockers, TALL-104 cells – cell-based, flow cytometry, MLPCN library, primary screen; TALL-104 LAMP-1 surface exposure; cells stimulated with thapsigargin and PMA; inhibition, % at 10 µM; 0.66% of 360,000 active; AID 651702, 2012;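 active = inhibition above about 55%, limit read from the data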
JMJD2C inh = inhibitors of GASC-1 histone demethylase, primary screen, biochemical, fluorescence, DELFIA europium; AID 2099, 2009; GST-JMJD2C(1-420) H3K9me3 demethylation; 0.069% of 330,000 active; inhibition, % at 2.35 µM; Lysine-specific demethylase 4C (Homo sapiens), Q9H3R0;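 active = more than half of a compound's replicate wells show inhibition beyond 50%, single wells judged on their own value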;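 note: signal counts dimethyl H3K9 product captured on neutravidin plate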
Target sequence (Q9H3R0 1-420 limits assumed): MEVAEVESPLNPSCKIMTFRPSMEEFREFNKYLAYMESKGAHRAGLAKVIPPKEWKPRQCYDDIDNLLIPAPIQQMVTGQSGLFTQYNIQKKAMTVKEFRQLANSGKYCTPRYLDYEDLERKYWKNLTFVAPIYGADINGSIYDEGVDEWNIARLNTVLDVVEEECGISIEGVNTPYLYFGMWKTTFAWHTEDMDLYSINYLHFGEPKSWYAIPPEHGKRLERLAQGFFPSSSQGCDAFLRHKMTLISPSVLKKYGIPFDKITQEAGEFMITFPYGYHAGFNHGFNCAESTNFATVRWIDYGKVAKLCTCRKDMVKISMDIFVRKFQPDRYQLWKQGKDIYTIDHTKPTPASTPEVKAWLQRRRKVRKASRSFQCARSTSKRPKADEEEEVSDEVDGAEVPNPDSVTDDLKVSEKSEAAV
SMARCA2 act = SMARCA2 (BRM) function activators, primary screen, cell-based, luminescence, high throughput. 1% of 370,000 active. MG213 cells, MMTV-luciferase reporter, dexamethasone, overnight. activation, % at 9.1 µM; in the data active = activation above about 7.8%
M18AAP inhibitor = PfM18AAP inhibitors, malaria aminopeptidase, primary screen, biochemical, QFRET, recombinant enzyme | M18 aspartyl aminopeptidase (Plasmodium falciparum 3D7) | H-Glu-NHMec fluorogenic cleavage | inhibition, % at 7.35 µM | 1.2% of 290,000 active | AID 1822, 2009;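 active = inhibition above the campaign mean inhibition over all tested compounds plus 3 SD, cut at about 28% in these data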
ALR H2O2 inh = inhibitors of human ALR sulfhydryl oxidase, primary screen, biochemical, H2O2 detection, HRP-luminol luminescence, single point. FAD-linked sulfhydryl oxidase ALR (Homo sapiens), P55789. purified ALR, DTT oxidation. inhibition, % (test concentration not listed). 3.8% of 290,000 active. AID 485317, 2010;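 active = mean replicate inhibition above about 79%, with every replicate also reaching it, limit read from the data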
Target sequence (P55789 whole entry, looked up): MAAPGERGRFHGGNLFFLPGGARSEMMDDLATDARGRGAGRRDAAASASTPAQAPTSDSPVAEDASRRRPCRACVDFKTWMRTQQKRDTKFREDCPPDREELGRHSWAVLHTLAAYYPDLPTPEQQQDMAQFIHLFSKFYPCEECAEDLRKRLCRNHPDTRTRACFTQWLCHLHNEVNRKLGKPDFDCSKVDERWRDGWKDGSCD
MIN6 prolif-1 = inducers of MIN6 beta-cell proliferation, primary screen, ATP luminescence, uHTS | MIN6 cells proliferation, ATPlite luminescence, 48 h; cells starved in 0.2% serum; 100% = growth in 10% serum | proliferation, % at 10 µM | 0.29% of 330,000 active | AID 2380, 2010;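 active = compounds whose signal lies at least 3.5 SD above the mean of all wells on their plate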
MIN6 prolif-2 = inducers of beta-cell proliferation in MIN6, confirmation, MIN6 cells, mouse; shares compounds with MIN6 prolif-1; ATPlite luminescence, 48 h; cells kept in 0.2% serum; scaled between 0.2% and 10% serum; proliferation increase, % at 50 µM; 920 tested, under 10 active; AID 463095, 2010;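 active = proliferation increase above 40% at any of the four tested concentrations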
Hits are given with their value; i = inactive; nt = no result shown. Sampled rows, rich in hits. Any-hit rate of the full collection: about 5.4%.

SMILES	Granule exo inh	JMJD2C inh	SMARCA2 act	M18AAP inhibitor	ALR H2O2 inh	MIN6 prolif-1	MIN6 prolif-2
CNc1nc(Oc2ccc(=O)n(C)n2)nc(N2CCOCC2)n1	i	i	i	i	i	11	i
CC(C)(C)c1ccc(C#C[C@@H]2C=C[C@H]3OC(=O)CC/C=C/CCC(=O)OC[C@H]3O2)cc1	nt	nt	i	nt	nt	nt	nt
C[C@@H]1/C=C/CC(=O)N[C@H](c2ccccc2)[C@H](C)/C=C/CC(=O)N[C@@H]1c1ccccc1	nt	nt	i	nt	nt	nt	nt
Cc1ccc(-c2nn(-c3ccccc3)cc2C(=O)O)o1	nt	i	nt	i	i	i	nt
COC(=O)[C@]12C[C@H](CC(=O)N3CCCC3)C(=O)N(CCC3=CCCCC3)C1=C[C@H](C1CCCC1)O[C@@H]2C	nt	nt	i	nt	nt	nt	nt
c1cc2c3c(cccc3c1)NC1(CCCC1)N2	i	nt	i	nt	nt	nt	nt
CC(C)c1nc2oc3c(NCc4ccccn4)ncnc3c2c2c1COC(C)(C)C2	i	i	i	nt	i	7.4	i
COc1ccccc1Nc1ccncc1[N+](=O)[O-]	i	i	i	i	i	8.1	i
O=C(CSc1nc2[nH]ncc2c(=O)[nH]1)c1ccc(Cl)cc1	nt	i	i	i	i	i	nt
O=C(CSCc1ccc(Cl)cc1)Nc1ccc(-c2nnc(-c3ccccc3)o2)cc1	i	i	i	i	i	i	nt
COc1ccccc1Nc1nc(C)nc2c1oc1ccccc12	i	i	i	i	i	10	i
O=C(NCCc1ccccc1)OCc1cn(Cc2ccc(C(F)(F)F)cc2)nn1	nt	nt	i	nt	nt	nt	nt
O=C(NC1CCCCN(Cc2cccc(C(F)(F)F)c2)C1=O)c1ccc(COc2ccccc2)cc1 (stereo unspecified)	nt	nt	i	nt	nt	nt	nt
CCOc1ccccc1C(=O)NCC(=O)Nc1ncccc1C	i	i	i	nt	i	12	i
Nc1nc2c(ncn2[C@@H]2O[C@H](C(=O)N[C@H](Cc3ccccc3)C(=O)NC3CCCCC3)[C@@H](O)[C@H]2O)c(=O)[nH]1	nt	nt	i	nt	nt	nt	nt
COc1cc(OC)cc(C(=O)NCc2n[nH]c(=S)n2-c2ccccc2)c1	i	i	i	i	i	i	nt
N#CC(c1ccccn1)c1ncc(C(F)(F)F)cc1Cl (stereo unspecified)	i	i	i	i	i	8.3	i
COc1ccc(CCN(C)C(=O)c2cc(-c3ccccc3)nc3ccc(C)cc23)cc1OC	i	i	i	i	i	11	i
C#CCn1c2ccccc2c(=O)n1CCOc1ccccc1OC	i	nt	i	nt	nt	nt	nt
CC(C)n1ncc2c(C(=O)NCc3cccnc3)cc(C3CC3)nc21	i	nt	i	nt	nt	11	i
C#Cc1cccc(OCC(C)CN2CCC(C(O)(c3ccccc3)c3ccccc3)CC2)c1 (stereo unspecified)	nt	nt	i	nt	nt	nt	nt
COc1ccc2c(Cl)c(C(=O)N/N=C/c3cccnc3)sc2c1	i	i	i	i	nt	15	i
CCOC(=O)C1=C(C)NC(=O)NC1c1ccc(OC(=O)c2ccco2)c(OC)c1 (stereo unspecified)	i	i	i	i	i	4.7	i
Cc1nonc1C(=O)N1CCCC(Nc2ccc(C(C)C)cc2)C1 (stereo unspecified)	i	i	i	i	i	i	nt
O=C(CSc1n[nH]c(=O)n1-c1ccc2c(c1)OCCO2)Nc1ccccc1	i	i	i	i	i	4.9	i
SMILES	Granule exo inh	JMJD2C inh	SMARCA2 act	M18AAP inhibitor	ALR H2O2 inh	MIN6 prolif-1	MIN6 prolif-2
COc1ccccc1N1CCN(C(=O)c2cc3c(=O)n4ccccc4nc3s2)CC1	i	i	i	nt	nt	13	i
C/C(=N\NC(=O)c1ccccn1)C12CC3CC(CC(C3)C1)C2	i	i	i	i	nt	6.6	i
COc1ccc(CCNC(=O)CNC(=O)c2ccc(Br)o2)cc1OC	i	i	i	nt	i	13	i
N#Cc1nc(-c2ccco2)oc1NCc1ccccc1Cl	i	i	i	i	i	4.6	i
COc1ccc(/C=C/C(=O)OCC(=O)NC2CCCC2)cc1OC	i	i	i	nt	i	11	i
COC(=O)[C@]12C[C@H](CC(=O)N3CCSCC3)C(=O)N(Cc3ccc(Cl)cc3Cl)C1=C[C@H](C1CCCC1)O[C@@H]2C	nt	nt	i	nt	nt	nt	nt
O=C(Cn1c(-c2cncs2)nc2ccccc21)NCc1cccs1	nt	nt	i	nt	nt	nt	nt
COCCN(Cc1cc2ccc(C)cc2[nH]c1=O)S(=O)(=O)c1ccccc1	i	i	i	i	i	9.1	i
Cc1ccc(/C=C2\SC(=S)N(C3CCS(=O)(=O)C3)C2=O)o1 (stereo unspecified)	i	i	i	i	i	i	nt
Cc1cccc(C(=O)NNC(=O)c2ccc(Br)cc2)c1	i	i	i	i	i	i	nt
COC(=O)[C@]12C[C@H](CC(=O)NCc3cccs3)C(=O)N(Cc3ccc4c(c3)OCO4)C1=C[C@H](COCc1ccccc1)O[C@@H]2C	nt	nt	i	nt	nt	nt	nt
COc1ccc(Cn2ccc3ccc(-c4ccc5ccn(C(=O)C6CC6)c5c4)cc32)cc1	nt	nt	i	nt	nt	nt	nt
COc1ccc(NC2=C(NC(C)=O)C(=O)c3ccccc3C2=O)cc1	i	i	i	i	i	i	nt
O=C(Nc1cccc2cccnc12)c1ccc(Cl)cc1	i	i	i	i	i	5.9	i
Cc1ccc2occ(/C=N/NC(=O)c3ccccc3Br)c(=O)c2c1	i	i	i	i	i	i	nt
CCOC(=O)[C@]12CCCC=C1N(Cc1ccco1)C(=O)[C@H](CC(=O)NCC1CCCCC1)C2	i	nt	i	nt	nt	nt	nt
C/C(=N/NC(=O)c1ccc(Br)s1)c1ccncc1	i	i	i	i	i	15	i
COc1ncnc(-c2ccccc2)c1-c1ccccc1	i	i	i	nt	i	7.8	i
CCOC(=O)Cc1cc(=O)n2[nH]c(C)c(-c3ccccc3)c2n1	i	i	i	i	i	6.1	i
COc1ccc(/C=C/C(=O)C(C)(C)C)cc1OC	i	i	i	i	i	6.6	i
O=S(=O)(c1ccccc1Cl)N1CCCC(c2nc(-c3cccnc3)no2)C1 (stereo unspecified)	i	i	i	i	i	7.4	i
Cc1ccc(Nc2nc3c(c(=O)[nH]2)CCCC3)cc1	i	i	i	i	i	5.8	i
CN1CCN(CC(O)COC(c2ccccc2)c2ccccc2)CC1 (stereo unspecified)	i	i	i	i	i	8.2	i
CCn1c(SCC(=O)N/N=C/C=C\c2ccco2)nc2ccccc21	i	i	i	i	i	i	nt
